# Measured values from PubChem BioAssay.
# The source made the active and inactive calls.
# Assays:
# [1] = small molecules captured by biotinylated probe aFSTL3 – biochemical, small-molecule microarray, fluorescence 635/667, stem cell growth factor project, primary screen (AID 1064); conditions: higher = more signal;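 also: measures binding of the biotinylated anti-FSTL3 antibody to printed compounds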
# [2] = binders from COS7 lysate, DM2A8 probe, primary screen, torsin A project, cell lysate, small-molecule microarray, fluorescence 635/667 (AID 1065); conditions: higher = more signal, COS7 lysate expressing mutant human TOR1A
# [3] = small molecules captured by biotinylated probe aFGF2 – biochemical, small-molecule microarray, fluorescence 635/667, stem cell growth factor project, primary screen (AID 1067); conditions: higher = more signal;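 also: measures binding of biotinylated aFGF2 protein to printed compounds on slides; z-score merges feature fluorescence and signal-to-noise across triplicate slides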
# [4] = small molecules captured by biotinylated probe aFGF10 – biochemical, small-molecule microarray, fluorescence 635/667, stem cell growth factor project, primary screen (AID 1071); conditions: higher = more signal;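 also: score merges 667 nm spot intensity and signal to noise from triplicate slides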
# [5] = target: Neurogenic locus notch homolog protein 2 (Homo sapiens) (UniProt Q04721); test: small molecules binding Notch2 protein – biochemical, small-molecule microarray, 635 nm fluorescence, stem cell growth factors, primary screen (AID 1073); conditions: higher = more signal
# [6] = target: Pro-neuregulin-1, membrane-bound isoform (Homo sapiens) (UniProt Q02297); test: small molecules binding neuregulin-1 protein – biochemical, small-molecule microarray, fluorescence 635/667, psychiatric disease protein project, primary screen (AID 1075); conditions: NRG1 binding, 635 nm fluorescence, higher = more signal;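 also: score combines 667 nm spot fluorescence with signal to noise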
# [7] = test system: Neuregulin-1 EGF-like domain; test: small molecules binding NRG1 EGF domain – biochemical, small-molecule microarray, 635 nm fluorescence, primary screen (AID 1081); conditions: higher = more signal;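 also: binding of the protein to compounds printed on small-molecule microarray slides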
# [8] = FRG1 expression reporter modulators in myotubes – cell-based, C2C12 myotubes, firefly/Renilla luciferase, luminescence, FRG1 inhibition for FSHD, primary screen (AID 1084); conditions: FRG1 promoter luciferase, higher = more signal, called active from +8 up or from −8 down
# [9] = small molecules captured by biotinylated probe aFST – biochemical, small-molecule microarray, fluorescence 635/667, stem cell growth factor project, primary screen (AID 1086); conditions: higher = more signal;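 also: score merges 667 nm fluorescence with signal-to-noise of each printed compound spot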
# [10] = binders of probe aHhip on microarray, primary screen, stem cell growth factor project, biochemical, small-molecule microarray, fluorescence 635/667 (AID 1087); conditions: higher = more signal;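 also: score merges spot fluorescence at 667nm with spot signal to noise ratio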
# [11] = test system: PRMT1 (protein arginine N-methyltransferase 1); test: small molecules binding arginine methyltransferase PRMT1 – biochemical, small-molecule microarray, 635 nm fluorescence, primary screen (AID 1088); conditions: higher = more signal;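 also: binding of Prmt1 protein to compounds spotted on small-molecule microarray slides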
# [12] = growth effects on S. cerevisiae YJM789 – YJM789 clinical isolate, OD600, 24 h, basal, primary screen (AID 1089); conditions: higher = more signal, called active from +8 up or from −8 down;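 also: growth of clinical yeast isolate S. cerevisiae YJM 789 seeded 1000 cells per well; test concentration not given here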
# [13] = S. pombe growth modifiers, basal conditions – strain 972, OD600, 24 h, no modulator, primary screen (AID 1090);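 also: basal condition with compound alone and no growth modifier present; test concentration not given here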; conditions: S. pombe 972 growth, higher = more signal, called active from +8 up or from −8 down
# [14] = budding yeast growth modifiers under rapamycin – strain BY4716, OD600, 96 h, primary screen (AID 1091); also: test concentration not given here; conditions: S. cerevisiae BY4716 + rapamycin, higher = more signal, called active from +8 up or from −8 down
# [15] = target: Torsin-1A-interacting protein 2 (Homo sapiens) (UniProt Q8NFQ8); test: small molecules binding lysate-expressed LULL1 – cell lysate, human LULL1 lysate, 635/667 nm fluorescence, primary screen (AID 1092); conditions: small-molecule microarray, hLULL1 lysate binding, 635 nm fluorescence; higher = more signal;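 also: probe is lysate of COS7 cells overexpressing human LULL1; score merges per-feature 667 nm fluorescence with signal-to-noise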
# [16] = optical density change of DRC41 E. coli – strain DRC41, OD650, 24 h, E. coli filamentation project, primary screen (AID 1093);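 also: MC1000 strain lacking acrAB efflux and sulA so SOS filamentation is blocked; test concentration not given here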; conditions: E. coli DRC41 growth, higher = more signal, called active from +8 up or from −8 down
# [17] = probe aLefty2 binding to arrayed compounds – biochemical, biotinylated probe, 635/667 nm fluorescence, primary screen (AID 1094); conditions: small-molecule microarray, higher = more signal;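 also: score merges spot fluorescence near 667 nm with spot signal-to-noise ratio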
# [18] = test system: Noggin (protein binding on small-molecule microarray); test: small molecules binding Noggin protein – biochemical, 635/667 nm fluorescence, primary screen (AID 1095); conditions: 635 nm fluorescence, higher = more signal;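 also: score merges 667 nm feature fluorescence with signal to noise over triplicate slides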
# [19] = target: Neurogenic locus notch homolog protein 3 (Homo sapiens) (UniProt Q9UM47); test: small molecules binding NOTCH3 protein – biochemical, 635/667 nm fluorescence, primary screen (AID 1096); conditions: small-molecule microarray, 635 nm fluorescence, higher = more signal
# [20] = probe aEGFR binding to arrayed compounds – biochemical, biotinylated probe, 635/667 nm fluorescence, primary screen (AID 1097); conditions: small-molecule microarray, higher = more signal;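 also: probe is a biotinylated anti-EGFR antibody binding compounds printed on slides; score combines fluorescence near 667 nm and signal to noise of each spot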
# Chain of Torsin-1A-interacting protein 2 (Homo sapiens) (Q8NFQ8 whole entry, looked up): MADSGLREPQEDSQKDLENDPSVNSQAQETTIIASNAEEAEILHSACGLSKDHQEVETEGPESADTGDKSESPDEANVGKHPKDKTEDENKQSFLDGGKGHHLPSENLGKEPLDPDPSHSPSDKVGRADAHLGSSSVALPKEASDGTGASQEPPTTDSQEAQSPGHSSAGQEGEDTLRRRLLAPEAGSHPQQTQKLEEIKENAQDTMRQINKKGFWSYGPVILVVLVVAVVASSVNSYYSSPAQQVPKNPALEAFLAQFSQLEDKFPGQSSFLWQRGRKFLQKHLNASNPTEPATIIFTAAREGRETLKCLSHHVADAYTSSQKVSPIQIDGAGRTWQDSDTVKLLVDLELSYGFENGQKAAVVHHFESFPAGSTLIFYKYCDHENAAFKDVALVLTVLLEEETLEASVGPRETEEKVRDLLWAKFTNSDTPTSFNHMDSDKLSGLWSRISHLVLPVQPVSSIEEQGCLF
# Chain of Pro-neuregulin-1, membrane-bound isoform (Homo sapiens) (Q02297 whole entry, looked up, the tested form may be a part, canonical isoform): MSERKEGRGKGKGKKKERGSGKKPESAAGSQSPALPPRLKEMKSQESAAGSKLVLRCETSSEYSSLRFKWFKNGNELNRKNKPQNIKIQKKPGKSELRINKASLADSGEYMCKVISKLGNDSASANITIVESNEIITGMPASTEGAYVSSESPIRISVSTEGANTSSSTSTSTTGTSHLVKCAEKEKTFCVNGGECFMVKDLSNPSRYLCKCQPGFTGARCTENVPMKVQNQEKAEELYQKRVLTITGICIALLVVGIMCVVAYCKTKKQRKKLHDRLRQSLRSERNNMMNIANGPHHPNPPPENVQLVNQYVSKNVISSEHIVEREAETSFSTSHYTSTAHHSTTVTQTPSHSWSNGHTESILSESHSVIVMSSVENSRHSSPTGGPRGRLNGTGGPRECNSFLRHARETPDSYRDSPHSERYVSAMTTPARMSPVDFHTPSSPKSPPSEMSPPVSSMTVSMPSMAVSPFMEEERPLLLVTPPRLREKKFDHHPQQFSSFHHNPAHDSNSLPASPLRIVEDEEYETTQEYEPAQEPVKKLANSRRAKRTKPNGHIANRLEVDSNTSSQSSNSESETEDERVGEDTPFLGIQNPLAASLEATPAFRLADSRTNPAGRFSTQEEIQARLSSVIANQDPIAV
# Chain of Neurogenic locus notch homolog protein 2 (Homo sapiens) (Q04721 whole entry, looked up, canonical isoform): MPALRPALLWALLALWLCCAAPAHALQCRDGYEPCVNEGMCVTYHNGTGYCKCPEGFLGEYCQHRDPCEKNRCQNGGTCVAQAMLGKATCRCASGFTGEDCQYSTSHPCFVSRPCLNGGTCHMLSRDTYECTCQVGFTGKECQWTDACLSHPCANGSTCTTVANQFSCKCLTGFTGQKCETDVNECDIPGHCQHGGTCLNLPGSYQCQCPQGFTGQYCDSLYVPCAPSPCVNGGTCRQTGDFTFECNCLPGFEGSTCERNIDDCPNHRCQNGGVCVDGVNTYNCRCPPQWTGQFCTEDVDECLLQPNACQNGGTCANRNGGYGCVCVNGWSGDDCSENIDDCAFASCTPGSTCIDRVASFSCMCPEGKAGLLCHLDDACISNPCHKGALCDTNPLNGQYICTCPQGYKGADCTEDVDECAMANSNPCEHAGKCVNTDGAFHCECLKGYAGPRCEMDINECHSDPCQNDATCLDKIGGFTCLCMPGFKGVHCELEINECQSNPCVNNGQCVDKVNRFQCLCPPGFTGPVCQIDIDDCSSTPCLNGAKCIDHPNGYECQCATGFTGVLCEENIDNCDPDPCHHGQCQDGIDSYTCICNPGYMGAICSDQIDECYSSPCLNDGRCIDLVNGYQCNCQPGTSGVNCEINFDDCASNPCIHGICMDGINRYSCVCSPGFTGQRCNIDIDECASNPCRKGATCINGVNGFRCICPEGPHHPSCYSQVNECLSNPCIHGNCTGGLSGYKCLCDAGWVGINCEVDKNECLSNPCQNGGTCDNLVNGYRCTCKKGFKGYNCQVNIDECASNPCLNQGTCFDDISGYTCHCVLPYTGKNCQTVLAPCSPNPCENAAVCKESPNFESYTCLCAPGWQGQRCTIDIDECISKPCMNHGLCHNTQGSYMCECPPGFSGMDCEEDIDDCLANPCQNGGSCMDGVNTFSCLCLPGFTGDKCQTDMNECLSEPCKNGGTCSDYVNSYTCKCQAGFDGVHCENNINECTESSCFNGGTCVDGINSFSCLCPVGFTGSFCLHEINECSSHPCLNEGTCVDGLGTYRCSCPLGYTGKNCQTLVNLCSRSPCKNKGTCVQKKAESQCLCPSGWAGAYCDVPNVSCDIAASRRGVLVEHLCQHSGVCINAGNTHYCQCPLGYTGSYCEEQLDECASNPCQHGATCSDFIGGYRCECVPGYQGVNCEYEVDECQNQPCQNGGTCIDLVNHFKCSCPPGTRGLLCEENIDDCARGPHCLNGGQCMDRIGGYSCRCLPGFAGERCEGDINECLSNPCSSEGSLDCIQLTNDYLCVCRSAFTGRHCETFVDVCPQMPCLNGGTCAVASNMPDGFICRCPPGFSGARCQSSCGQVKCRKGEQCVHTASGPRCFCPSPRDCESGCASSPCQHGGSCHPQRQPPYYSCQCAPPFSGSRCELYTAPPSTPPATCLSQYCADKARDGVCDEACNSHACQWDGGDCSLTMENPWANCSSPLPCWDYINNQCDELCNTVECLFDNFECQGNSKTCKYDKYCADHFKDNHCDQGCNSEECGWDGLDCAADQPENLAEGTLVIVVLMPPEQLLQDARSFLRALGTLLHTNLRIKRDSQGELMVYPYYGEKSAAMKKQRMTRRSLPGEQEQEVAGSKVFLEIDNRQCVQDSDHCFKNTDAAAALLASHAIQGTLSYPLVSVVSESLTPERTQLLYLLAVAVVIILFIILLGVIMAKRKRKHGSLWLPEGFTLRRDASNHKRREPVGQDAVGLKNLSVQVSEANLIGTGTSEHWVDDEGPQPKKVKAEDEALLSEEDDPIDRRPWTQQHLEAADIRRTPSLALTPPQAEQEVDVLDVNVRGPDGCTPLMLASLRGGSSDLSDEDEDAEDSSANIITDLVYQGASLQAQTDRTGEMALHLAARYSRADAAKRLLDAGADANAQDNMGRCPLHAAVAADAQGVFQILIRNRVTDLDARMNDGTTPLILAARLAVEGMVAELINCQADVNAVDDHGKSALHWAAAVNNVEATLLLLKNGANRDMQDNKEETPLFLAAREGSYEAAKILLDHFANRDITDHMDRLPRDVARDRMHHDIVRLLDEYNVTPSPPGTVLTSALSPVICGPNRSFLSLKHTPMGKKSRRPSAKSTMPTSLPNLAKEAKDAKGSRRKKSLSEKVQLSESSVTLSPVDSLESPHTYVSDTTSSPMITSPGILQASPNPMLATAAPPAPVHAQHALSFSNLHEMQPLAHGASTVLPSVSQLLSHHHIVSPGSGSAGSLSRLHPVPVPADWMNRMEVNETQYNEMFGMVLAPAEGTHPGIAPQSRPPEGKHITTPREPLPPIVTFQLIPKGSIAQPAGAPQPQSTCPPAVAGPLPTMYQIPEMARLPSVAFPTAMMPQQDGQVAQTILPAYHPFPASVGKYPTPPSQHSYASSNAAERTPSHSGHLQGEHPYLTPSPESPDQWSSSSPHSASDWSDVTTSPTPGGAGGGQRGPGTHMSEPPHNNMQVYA
Structure (SMILES),composite z-score [1],composite z-score [2],composite z-score [3],composite z-score [4],composite z-score [5],composite z-score [6],composite z-score [7],z-score [8],composite z-score [9],composite z-score [10],composite z-score [11],z-score [12],z-score [13],z-score [14],composite z-score [15],z-score [16],composite z-score [17],composite z-score [18],composite z-score [19],composite z-score [20]
O=C1O[C@H](c2ccccc2)[C@H](c2ccccc2)N2[C@H]1[C@@H](C(=O)O)[C@]1(C(=O)Nc3ccc(C#CCCO)cc31)[C@H]2c1ccc(OCCO)cc1,0.282,1.12,-0.12,0.826,0.89,1.86,1.28,-0.708 (inactive),0.101,0.189,0.862,0.19 (inactive),-0.428 (inactive),-0.502 (inactive),1.98,1.71 (inactive),0.547,0.452,0.105,-0.0304
O=C1N(CCS(=O)(=O)c2ccccc2)c2ccccc2C[C@]12N=C(c1ccc(OCCCO)cc1)O[C@@H]2c1ccccc1,0.227,0.335,0.0605,-0.122,1.15,0.333,1.23,-0.253 (inactive),0.734,0.0053,1.48,2.51 (inactive),0.762 (inactive),4.39 (inactive),3.12,0.568 (inactive),0.225,0.83,1.09,-0.164
CC(C)OC(=O)CC(=O)CC(O)c1cccc([N+](=O)[O-])c1 (stereo not given),0.62,1.22,-0.0028,0.376,0.546,0.334,0.947,-1 (inactive),0.815,-0.305,1.09,-4.2 (inactive),-1.84 (inactive),-2.74 (inactive),1.64,0.305 (inactive),-0.186,-0.164,0.83,-0.0215
COc1ccc(C(O)C2C=CC3C(=O)N(c4ccccc4)C(=O)C3N2Nc2ccc(C#N)cc2)cc1OCc1ccccc1 (stereo not given),1.98,1.55,0.19,0.472,1.34,2.02,0.823,0.686 (inactive),1.09,0.0053,1.3,-0.598 (inactive),1.66 (inactive),1.38 (inactive),2.6,-1.16 (inactive),0.455,-0.634,1.11,0.0808
CC(=O)OCC1C2CC[C@H]3C(OCc4ccc(F)cc4C(F)(F)F)OC[C@]4(C)[C@H]3C2=C(CN4C(=O)OC(C)(C)C)[C@H](C)C1COC(C)=O (stereo not given in full),0.496,1.4,-0.0336,0.363,0.101,0.823,0.783,1.06 (inactive),0.579,0.141,-0.025,1.56 (inactive),2.04 (inactive),1.15 (inactive),1.35,-1.36 (inactive),0.054,1.2,-0.439,-0.0512
CC(C)=CCCC(C)=CC(O)C1C=CC2C(=O)NC(=O)C2N1Nc1ccccn1 (stereo not given),-0.631,1.6,0.059,1.16,1.57,0.966,1.23,-0.385 (inactive),1.21,-0.109,1.56,-1.17 (inactive),0.504 (inactive),-0.952 (inactive),1.8,-0.978 (inactive),0.212,1.36,1.11,0.186
CN(C)CCCNC(=O)[C@@]1(C)c2ccccc2C(=O)N(Cc2ccc(OC(F)(F)F)cc2)[C@H]1c1ccc(CO)cc1,0.462,-0.674,-0.0587,-0.959,-0.538,1.35,0.161,-2.46 (inactive),-0.329,-0.435,1.21,-1.7 (inactive),-1.93 (inactive),-1.42 (inactive),1.53,0.649 (inactive),0.0239,-0.552,-0.0992,-0.229
O=C1NC(=O)C2C1C=CC(C(O)c1ccc(B(O)O)cc1)N2Nc1ccc(Cl)cc1Cl (stereo not given),-0.144,-0.397,-0.0095,0.454,1.11,1.16,0.955,0.402 (inactive),0.514,-0.0645,-0.201,1.33 (inactive),-0.229 (inactive),0.715 (inactive),1.71,-0.758 (inactive),0.126,-0.255,0.287,-0.0238
C#CCN1[C@@H](Cc2ccccc2)C(=O)O[C@H](Cc2ccccc2)[C@@H]1/C=C/C1CC1,-0.733,0.819,-0.0807,0.289,-0.271,-0.151,0.86,-3.46 (inactive),0.426,0.198,-0.101,0.295 (inactive),-0.361 (inactive),0.148 (inactive),1.14,0.855 (inactive),-0.185,0.33,0.246,-0.0422
COc1ccc([Si](C)(C)[C@@H]2[C@@H](CC(=O)N3Cc4ccccc4C[C@H]3CO)O[C@]3(C(=O)N(Cc4ccc(N5CCOC5=O)cc4)c4ccccc43)[C@H]2C)cc1,-0.169,0.669,-0.178,0.284,0.405,1,1.09,-2.85 (inactive),0.27,0.0274,1.57,-0.631 (inactive),0.693 (inactive),3.78 (inactive),1.56,1.36 (inactive),-0.133,1.55,1.13,-0.0947
